From PubChem BioAssay
For some of these results: Potency and affinity values are given separately. Activity calls are given as the source filed them.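 Rule for the calls, unless noted: active = primary screen activator hit with a dose response curve and TRPC4 channel activation at any tested dose; inactive = no activation, no dose response, or not a primary hit.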

What was measured:
[1] = system: TRPC4 beta (transient receptor potential cation channel C4), mouse; test: activators of mouse TRPC4 channel, confirmation, cell-based, Fluo4 calcium, HEK293 TRPC4beta/mu-opioid, duplicates, 10 µM (AID 2426;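 active = fluorescence ratio normalized to control raised more than 50% in primary screen plus both repeat runs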); conditions: Fluo4 calcium fluorescence, at 10 µM; active compounds read high
[2] = system: transient receptor potential cation channel C4 beta (TRPC4), mouse; test: activators of mouse TRPC4 channel, confirmation, cell-based, second round, Fluo4, HEK293 TRPC4beta/mu-opioid, 1 µM (AID 2461;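 active = primary screen active and over 50% activation in each of two duplicate runs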); conditions: Fluo4 calcium fluorescence, at 1 µM; active compounds read high
[3] = system: TRPC4 (transient receptor potential cation channel C4 beta), mouse; test: positive allosteric modulators of mouse TRPC4, confirmation, cell-based, second round, Fluo-4, HEK293 TRPC4beta/mu-opioid, 1 µM (AID 2554;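 active = primary screen hit whose fluorescence ratio, in both repeats, exceeds the weak agonist control mean by 3 SD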); conditions: DAMGO EC20, Fluo-4 calcium flux, at 1 µM; active compounds read high
[4] = system: TRPC4 beta (transient receptor potential cation channel C4), mouse; test: positive allosteric modulators of mouse TRPC4, confirmation, cell-based, Fluo-4, HEK293 TRPC4beta/mu-opioid (AID 2555;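 active = primary screen hit whose calcium fluorescence ratio, in both repeats, exceeds the weak agonist control mean by 3 SD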); conditions: DAMGO EC20, Fluo-4 calcium flux, at 10 µM; active compounds read high
[5] = biological target: Short transient receptor potential channel 4 (Mus musculus) (UniProt Q9QUQ5); test: inhibitors of mouse TRPC4 channel, confirmation, cell-based, Fluo4, HEK293 TRPC4beta/mu-opioid (AID 2636;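 active = calcium signal cut by more than 3 SD below the full-agonist control yet still positive, in both repeats and the earlier primary screen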); conditions: DAMGO, Fluo4 calcium flux, at 10 µM; active compounds read high
Short transient receptor potential channel 4 (Mus musculus), sequence (Q9QUQ5 whole entry, looked up): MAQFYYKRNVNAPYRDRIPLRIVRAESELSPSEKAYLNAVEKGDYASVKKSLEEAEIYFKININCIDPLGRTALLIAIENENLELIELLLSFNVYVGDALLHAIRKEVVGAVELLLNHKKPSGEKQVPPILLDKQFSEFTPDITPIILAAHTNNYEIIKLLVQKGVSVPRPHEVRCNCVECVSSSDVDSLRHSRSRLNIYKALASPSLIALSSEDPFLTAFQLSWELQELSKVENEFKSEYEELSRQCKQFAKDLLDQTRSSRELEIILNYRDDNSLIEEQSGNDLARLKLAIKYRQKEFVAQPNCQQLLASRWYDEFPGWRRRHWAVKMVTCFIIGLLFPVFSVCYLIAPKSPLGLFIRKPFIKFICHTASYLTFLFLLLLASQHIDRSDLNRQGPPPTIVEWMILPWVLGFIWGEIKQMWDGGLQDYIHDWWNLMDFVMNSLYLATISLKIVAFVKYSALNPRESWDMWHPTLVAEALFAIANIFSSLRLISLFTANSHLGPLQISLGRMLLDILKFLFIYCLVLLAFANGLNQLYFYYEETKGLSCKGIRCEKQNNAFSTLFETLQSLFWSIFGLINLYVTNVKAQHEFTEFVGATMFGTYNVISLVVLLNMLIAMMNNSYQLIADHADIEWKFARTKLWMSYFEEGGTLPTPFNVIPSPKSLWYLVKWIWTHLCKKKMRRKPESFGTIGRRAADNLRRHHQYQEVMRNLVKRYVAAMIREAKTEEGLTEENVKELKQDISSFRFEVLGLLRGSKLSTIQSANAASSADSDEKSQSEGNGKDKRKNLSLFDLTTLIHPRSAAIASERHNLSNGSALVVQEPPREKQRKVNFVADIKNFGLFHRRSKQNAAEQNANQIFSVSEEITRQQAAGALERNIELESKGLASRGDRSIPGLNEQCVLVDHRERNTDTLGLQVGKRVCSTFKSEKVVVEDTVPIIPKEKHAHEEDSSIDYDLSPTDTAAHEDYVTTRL

[6] = biological target: Short transient receptor potential channel 4 (Mus musculus) (UniProt Q9QUQ5); test: inhibitors of mouse TRPC4 channel, confirmation, cell-based, second round, Fluo4, HEK293 TRPC4beta/mu-opioid, 1 µM (AID 2637;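 active = calcium signal ratio cut to more than 3 SD under the fully stimulated control mean yet still positive, in both repeats and the primary screen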;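 for inhibition: percent of integrated ratio relative to wells lacking test compound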); conditions: Fluo4 calcium flux, DAMGO, at 1 µM; active compounds read high
[7] = biological target: Short transient receptor potential channel 4 (Mus musculus) (UniProt Q9QUQ5); test: mouse TRPC4 channel activators, dose response, cell-based, HEK293 TRPC4/mu-opioid, Fluo-4 calcium (AID 434937)
[8] = biological target: Short transient receptor potential channel 4 (Mus musculus) (UniProt Q9QUQ5); test: TRPC4 positive allosteric modulators, dose response, cell-based, HEK293 TRPC4/mu-opioid, Fluo-4 calcium, EC20 DAMGO (AID 434941;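 active = earlier screen potentiator hit that boosts the TRPC4 ion channel at some dose, with a dose response; inactive = no potentiation, no dose response, or not a prior hit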;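 note: calcium entry triggered by an EC20 dose of DAMGO at the co-expressed mu-opioid receptor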)
[9] = biological target: Short transient receptor potential channel 6 (Mus musculus) (UniProt Q61143); test: inhibition of mouse TRPC6 channel, confirmation, selectivity assay for TRPC4 inhibitor project, cell-based, HEK293, membrane potential dye, duplicate (AID 434948;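 active = active in primary screen and both duplicates, each dropping signal beyond three positive-control SD with fluorescence still positive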); conditions: HEK293 TRPC6, membrane potential dye fluorescence, at 10 µM, stimulated with maximal-effect acetylcholine; active compounds read high
Short transient receptor potential channel 6 (Mus musculus), sequence (Q61143 whole entry, looked up): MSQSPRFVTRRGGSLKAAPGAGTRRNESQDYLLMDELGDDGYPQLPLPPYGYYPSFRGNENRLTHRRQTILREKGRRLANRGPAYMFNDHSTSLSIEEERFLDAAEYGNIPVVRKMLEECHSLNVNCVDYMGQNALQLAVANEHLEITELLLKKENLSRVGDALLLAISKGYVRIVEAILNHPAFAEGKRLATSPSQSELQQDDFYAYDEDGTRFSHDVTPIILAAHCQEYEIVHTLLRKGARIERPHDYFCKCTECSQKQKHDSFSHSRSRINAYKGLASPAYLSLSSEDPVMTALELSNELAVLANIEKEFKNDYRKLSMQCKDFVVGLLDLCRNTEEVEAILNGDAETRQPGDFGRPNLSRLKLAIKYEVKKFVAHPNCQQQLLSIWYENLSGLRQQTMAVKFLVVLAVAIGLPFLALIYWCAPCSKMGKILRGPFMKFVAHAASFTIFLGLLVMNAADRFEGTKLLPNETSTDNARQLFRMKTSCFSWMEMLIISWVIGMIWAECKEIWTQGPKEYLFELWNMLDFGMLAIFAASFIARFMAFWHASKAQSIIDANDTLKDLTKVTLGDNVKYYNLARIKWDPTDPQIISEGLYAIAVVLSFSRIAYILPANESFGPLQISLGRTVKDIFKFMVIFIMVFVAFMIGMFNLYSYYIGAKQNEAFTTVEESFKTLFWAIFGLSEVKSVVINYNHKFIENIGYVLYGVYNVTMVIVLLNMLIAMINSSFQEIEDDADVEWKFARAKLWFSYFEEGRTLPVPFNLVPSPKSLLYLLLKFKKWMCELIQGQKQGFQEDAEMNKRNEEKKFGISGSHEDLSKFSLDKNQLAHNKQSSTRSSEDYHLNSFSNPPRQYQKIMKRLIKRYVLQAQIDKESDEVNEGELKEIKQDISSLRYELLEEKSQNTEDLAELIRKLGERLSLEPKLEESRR

[10] = biological target: Short transient receptor potential channel 6 (Mus musculus) (UniProt Q61143); test: activation of mouse TRPC6 channel, confirmation, selectivity assay for TRPC4 activator project, cell-based, HEK293, membrane potential dye, duplicate (AID 434950;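 active = membrane potential signal rise above negative control mean plus 3 SD in both duplicates, also active in the earlier TRPC4 screen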); conditions: HEK293 TRPC6, membrane potential fluorescence, at 10 µM; active compounds read high
[11] = biological target: Short transient receptor potential channel 6 (Mus musculus) (UniProt Q61143); test: TRPC6 potentiation by TRPC4 potentiator hits, confirmation, selectivity assay for TRPC4 potentiator project, HEK293 cells, membrane potential dye, duplicate (AID 434952;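 active = compound raising the membrane signal above positive-control mean plus 3 SD in both repeats, and a primary screen hit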); conditions: HEK293 TRPC6, membrane potential dye fluorescence, at 10 µM, maximal acetylcholine added after compound; active compounds read high
[12] = biological target: Short transient receptor potential channel 4 (Mus musculus) (UniProt Q9QUQ5); test: calcium flux activators in TRPC4/5HT1a cells, counter-screen for TRPC4 activator project, cell-based, second counter screen, HEK293 TRPC4/5HT1a, Fluo-4 (AID 434977;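 active = calcium signal rise above buffer-control mean plus 5 SD in both duplicates, and also a hit in the primary screen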); conditions: Fluo-4 calcium flux, at 10 µM; active compounds read high
[13] = calcium flux inhibitors in TRPC4/5HT1a cells, confirmation, counter-screen for TRPC4 inhibitor project, cell-based, second counter screen, HEK293 TRPC4/5HT1a, Fluo-4 (AID 434978;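 active = primary screen active whose calcium signal fell more than 3 SD beyond the full-serotonin control mean in both duplicate plates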;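 for outcome: serotonin given first at submaximal then at maximal dose after compound preincubation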); conditions: Fluo-4 calcium flux, at 10 µM, serotonin added to trigger calcium flux; active compounds read high
[14] = system: TRPC4 (mouse), co-expressed with 5HT1a in HEK293; test: calcium flux potentiators in TRPC4/5HT1a cells, confirmation, counter-screen for TRPC4 potentiator project, cell-based, second counter screen, HEK293 TRPC4/5HT1a, Fluo-4 (AID 434979;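 active = signal rise over 3 SD above mean of control wells given weak agonist, in both repeats and first screen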); conditions: Fluo-4 calcium flux, at 10 µM, serotonin added at its EC20 dose; active compounds read high
[15] = calcium flux activation in mu-opioid HEK293 cells, confirmation, counter-screen for TRPC4 activator project, cell-based, HEK293 mu-opioid receptor line (AID 449723;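 active = hit in primary screen, with calcium signal over 5 SD above buffer well mean in both duplicates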;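 note: counter screen cells carry the mu-opioid receptor alone and lack TRPC4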); conditions: Fluo-4 calcium fluorescence, at 10 µM; active compounds read high
[16] = calcium flux enhancement in mu-opioid HEK293 cells, confirmation, counter-screen for TRPC4 allosteric potentiator project, cell-based, HEK293 mu-opioid receptor line (AID 449724;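 active = calcium signal rise more than 3 SD above the low-dose agonist control mean, in both duplicate plates and the primary screen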); conditions: Fluo-4 calcium flux, at 10 µM, compound added before EC20 DAMGO stimulus; active compounds read high

Compound	outcome [1]	outcome [2]	outcome [3]	outcome [4]	inhibition [5]	outcome [6]	outcome [7]	outcome [8]	outcome [9]	outcome [10]	outcome [11]	outcome [12]	inhibition [13]	outcome [14]	outcome [15]	outcome [16]	inhibition [6]	inhibition [9]	outcome [13]	outcome [5]
CC(/C=C1\SC(=S)N(C(C(=O)O)C(C)C)C1=O)=C\c1ccccc1 (stereo unspecified)	inactive	inactive	inactive	inactive	99% (active)	inactive	inactive	inactive	inactive	inactive	inactive	inactive	16% (active)	inactive	inactive	inactive	–	–	–	–
c1csc(-c2nc(NCC3CCCO3)c3ccccc3n2)c1 (stereo unspecified)	inactive	inactive	inactive	inactive	79% (active)	inactive	inactive	inactive	inactive	inactive	inactive	inactive	28% (active)	inactive	inactive	inactive	–	–	–	–
O=C(CN1CCCCCC1)N1c2ccccc2Sc2ccccc21	inactive	inactive	inactive	inactive	79% (active)	–	inactive	inactive	–	inactive	inactive	inactive	29.7% (active)	inactive	inactive	inactive	56% (active)	21% (active)	–	–
CC(C)(C)Cc1nc2ccccc2n1CCc1ccccc1	inactive	inactive	inactive	inactive	82% (active)	–	inactive	inactive	inactive	inactive	inactive	inactive	17.2% (active)	inactive	inactive	inactive	64% (active)	–	–	–
CCOC(=O)c1c(NC(=O)C2CCCCC2C(=O)O)sc2c1CCCCC2 (stereo unspecified)	inactive	inactive	inactive	inactive	80% (active)	inactive	inactive	inactive	inactive	inactive	inactive	inactive	42.6% (active)	inactive	inactive	inactive	–	–	–	–
CC(=O)Nc1cccc(C(=O)NCC2(N3CCCCC3)CCCCC2)c1	inactive	inactive	inactive	inactive	89% (active)	inactive	inactive	inactive	inactive	inactive	inactive	inactive	–	inactive	inactive	inactive	–	–	inactive	–
CCOC(=O)C1=NN(c2ccccc2C)C2=NC(C)=C(C(=O)OC)C(c3cccc(OC)c3)N12 (stereo unspecified)	inactive	inactive	inactive	inactive	75% (active)	inactive	inactive	inactive	inactive	inactive	inactive	inactive	20.5% (active)	inactive	inactive	inactive	–	–	–	–
COC(=O)c1c(NC(=O)CSc2ncn[nH]2)sc(C)c1C	inactive	inactive	inactive	inactive	67% (active)	inactive	inactive	inactive	inactive	inactive	inactive	inactive	–	inactive	inactive	inactive	–	–	inactive	–
O=C(Nc1ccnn1C1CCN(CCCC2CCCC2)CC1)c1ccccc1Cl	inactive	inactive	inactive	inactive	97% (active)	inactive	inactive	inactive	inactive	inactive	inactive	inactive	–	inactive	inactive	inactive	–	–	inactive	–
Oc1ccc(-c2csc(-c3ccccc3)n2)cc1O	inactive	inactive	inactive	inactive	80% (active)	inactive	inactive	inactive	inactive	inactive	inactive	inactive	–	inactive	inactive	inactive	–	–	inactive	–
CCCOc1ccc(-c2nc(SCc3ccccc3)[nH]c(=O)c2C#N)cc1OC	inactive	inactive	inactive	inactive	66% (active)	inactive	inactive	inactive	inactive	inactive	inactive	inactive	–	inactive	inactive	inactive	–	–	inactive	–
Clc1ccc(-c2csc3ncnc(NCCN4CCOCC4)c23)cc1	inactive	inactive	inactive	inactive	79% (active)	–	inactive	inactive	inactive	inactive	inactive	inactive	38% (active)	inactive	inactive	inactive	50% (active)	–	–	–
Cc1n[nH]c(C)c1CCCCOc1ccccc1	inactive	inactive	inactive	inactive	95% (active)	–	inactive	inactive	inactive	inactive	inactive	inactive	31.5% (active)	inactive	inactive	inactive	40% (active)	–	–	–
COc1cc(C(=O)N(CCc2ccccc2)C2=CC3CCC(C2)N3C)cc(OC)c1OC (stereo unspecified)	inactive	inactive	inactive	inactive	–	–	inactive	inactive	inactive	inactive	inactive	inactive	–	inactive	inactive	inactive	54% (active)	–	inactive	inactive
COCCn1c(SCc2ccccc2F)nc2ccccc2c1=O	inactive	inactive	inactive	inactive	88% (active)	inactive	inactive	inactive	inactive	inactive	inactive	inactive	20.8% (active)	inactive	inactive	inactive	–	–	–	–
OCC1(Cc2ccc(Cl)cc2)CCN(Cc2ccccc2F)CC1	inactive	inactive	inactive	inactive	89% (active)	–	inactive	inactive	inactive	inactive	inactive	inactive	27.9% (active)	inactive	inactive	inactive	38% (active)	–	–	–
